According to the supplement of paper PMC10981050:
Several values for one entry are separate records, joined by “and”; a condition that tells them apart may be missing. Equal values may be shown once. Where a name gives a salt, the structure may show the parent alone.

Tests used:
Experiment in all cases: cell viability relative to vehicle control; higher = less cytotoxic
Details in all cases: 10 µM
K562 = system: K562
How it was run: (§1)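 Mutant clones made by CRISPR editing and their isogenic wild-type counterparts, from four leukaemia lines, were exposed to a single 10 µM dose of each library compound for 48 h. The supernatant was then removed and CellTiter-Glo luminescence was read. Viability was reported as percent of the on-plate vehicle control.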

MARIMO = system: MARIMO
How it was run: as §1

MOLM14 = system: MOLM14
How it was run: as §1

OCI-AML2 = system: OCI-AML2
How it was run: as §1

Structure (SMILES)	cell viability (K562; SRSF2 genotype: SRSF2 P95H/wt)	cell viability (K562; SRSF2 genotype: SRSF2 wt/wt) [%]	cell viability (MARIMO; SRSF2 genotype: SRSF2 P95H/wt) [%]	cell viability (MARIMO; SRSF2 genotype: SRSF2 wt/wt) [%]	cell viability (MOLM14; SRSF2 genotype: SRSF2 P95H/wt) [%]	cell viability (MOLM14; SRSF2 genotype: SRSF2 wt/wt) [%]	cell viability (OCI-AML2; SRSF2 genotype: P95H/wt) [%]	cell viability (OCI-AML2; SRSF2 genotype: wt/wt) [%]
CC(C)=CCC[C@](C)(O)[C@H]1CC[C@]2(C)[C@@H]1[C@H](O)C[C@@H]1[C@@]3(C)CC[C@H](O[C@@H]4O[C@H](CO)[C@@H](O)[C@H](O)[C@H]4O)C(C)(C)[C@@H]3CC[C@]12C [20S-Ginsenoside Rh2]	98.1% and 92.1%	105	104	106	103	106	97.4	96.2
CCN(CC)CCOC(=O)C(O)(c1ccccc1)c1ccccc1 [Benactyzine hydrochloride]	87.1% and 93%	84.2	93	98.4	92.6	94.4	89.8	92.6
O=C(O[C@H]1C[C@H]2CC[C@@H](C1)[N+]21CCCC1)C(O)(c1ccccc1)c1ccccc1 [Trospium chloride (Sanctura)]	98.8% and 100%	95.7	101	102	99.4	102	102	102
COP(=O)(OC)SCn1c(=O)oc2cc(Cl)cnc21 [Azamethiphos]	55.4% and 71.8%	78.9	48.4	58.3	93.3	107	110	106
CCC(C)C(=O)O[C@@H]1[C@@H](OC(C)=O)[C@]2(C)[C@H](C(C)=O)CC[C@@]23O[C@]32CC[C@H]3C[C@@H](O[C@H]4C[C@@H](OC)[C@H](O[C@@H]5O[C@H](C)[C@@H](O)[C@@H](OC)[C@H]5O)[C@@H](C)O4)CC[C@]3(C)[C@@H]12 (some centres not stated) [Tenacissoside H]	89.8% and 95.2%	97.7	96.9	93.2	94.6	93.4	98.9	96.7
CC(C)c1cc2c(c(O)c1O)[C@@]1(C(=O)O)CCCC(C)(C)[C@@H]1CC2 [Carnosic acid]	70.2% and 83.7%	86.6	41.8	5.17	43.8	41.1	33.2	27.1
CN(C)Cc1c[nH]c2ccccc12 [Gramine]	101%	100	102	102	99.6	100	102	98.9
COc1cc2c(cc1OC)[C@@H](Cc1ccc(O)c(Oc3cc4c(cc3OC)CCN(C)[C@@H]4Cc3ccc(O)cc3)c1)N(C)CC2.[O-][Cl+3]([O-])([O-])O [Liensinine perchlorate]	76.2% and 65.4%	65.4	55.5	66.8	50.4	56.1	51.5	45
COc1c(C)c(O)cc2[o+]c(-c3ccccc3)ccc12.[O-][Cl+3]([O-])([O-])[O-] [Dracohodin perochlorate]	80.8% and 78.3%	77.4	80.1	86.8	80.1	82.3	83.6	84.1
O=C1CCC[C@@H]2[C@H]3CCCN4CCC[C@@H](CN12)[C@@H]34 [Matrine ((+)-Matrine)]	94.4% and 112%	102	107	110	105	106	106	103
C[C@@H]1CC[C@@]2(OC1)O[C@H]1C[C@H]3[C@@H]4CC=C5C[C@@H](O[C@@H]6O[C@H](CO)[C@@H](O[C@@H]7O[C@@H](C)[C@H](O)[C@@H](O)[C@H]7O)[C@H](O)[C@H]6O[C@@H]6O[C@@H](C)[C@H](O)[C@@H](O)[C@H]6O)CC[C@]5(C)[C@H]4CC[C@]3(C)[C@H]1[C@@H]2C [Dioscin (Collettiside III)]	0.8% and 0.73%	0.55	1.89	0.64	0.47	0.55	0.51	0.51
CNCC(O)c1ccc(O)cc1 (configuration not stated) [Synephrine (Oxedrine)]	106% and 102%	94.5	103	98.5	97.4	101	98.4	106
O=C(O)C(=O)CBr [Bromopyruvic acid]	99.8% and 89.6%	90.3	90	97.8	91.6	94.7	94.7	93.9
CC(C)c1ccc2c(c1O)CC[C@H]1C3=C(CC[C@]21C)C(=O)OC3 [Triptophenolide]	70.5% and 80.3%	79.5	70.3	62.5	99.4	92	49	61.7
C=C1C[C@@H]2[C@H](CC[C@]3(C)C(=O)CC[C@@H]23)[C@@]2(C)C=CC(=O)C=C12 [Exemestane]	93.7% and 96.7%	100	82.8	92.6	80.3	94.3	90.2	91.2
COc1cc2c3c(c1OC)-c1ccccc1C[C@H]3N(C)CC2 [Nuciferine]	102% and 108%	102	102	108	102	104	96.3	106
COC1=C[C@@H]2[C@@H]3Cc4ccc(OC)c(O)c4[C@]2(CCN3C)CC1=O [Sinomenine (Cucoline)]	103% and 95.1%	90.5	97.9	96.2	89.9	97.3	95	97.8
O=C1C2CCN(CC2)C1(CO)CO	74.5% and 85.5%	73.3	83.6	73.8	34.1	41.8	56.2	47
O=c1ccc2c(O)c3ccoc3cc2o1 [Bergaptol]	108% and 106%	116	105	95.6	113	107	106	97.5
N[C@@H]1C[C@H]1c1ccccc1 [Tranylcypromine (2-PCPA) HCl]	109% and 112%	115	98	107	97.7	97.5	94.1	85

Structure (SMILES)	cell viability (K562; SRSF2 genotype: SRSF2 P95H/wt)	cell viability (K562; SRSF2 genotype: SRSF2 wt/wt) [%]	cell viability (MARIMO; SRSF2 genotype: SRSF2 P95H/wt) [%]	cell viability (MARIMO; SRSF2 genotype: SRSF2 wt/wt) [%]	cell viability (MOLM14; SRSF2 genotype: SRSF2 P95H/wt) [%]	cell viability (MOLM14; SRSF2 genotype: SRSF2 wt/wt) [%]	cell viability (OCI-AML2; SRSF2 genotype: P95H/wt) [%]	cell viability (OCI-AML2; SRSF2 genotype: wt/wt) [%]
CC(C)=CCC[C@]1(C)C=Cc2c(O)c3c(c(CC=C(C)C)c2O1)O[C@]12C(=C[C@@H]4C[C@H]1C(C)(C)O[C@@]2(C/C=C(/C)C(=O)O)C4=O)C3=O [Gambogic Acid]	1.29% and 0.59%	0.98	0.39	0.5	0.42	0.51	0.38	0.45
C=C[C@@H]1C2=CCOC(=O)C2=CO[C@H]1O[C@@H]1O[C@H](CO)[C@@H](O)[C@H](O)[C@H]1O [Gentiopicroside]	97.2% and 95.7%	96.3	94.5	99	98.5	104	94	108
O=S(=O)(CC1CS1)c1ccc(Oc2ccccc2)cc1 (configuration not stated)	88.7% and 98.8%	92.2	45.8	73.1	39.1	29.4	14.9	14.1
OC1CC2CCC(C1)N2 (configuration not stated) [Nortropine Hydrochloride]	101% and 98.7%	101	102	107	97.2	102	105	94.8
CCc1c(C(=O)C(N)=O)c2c(OCC(=O)O)cccc2n1Cc1ccccc1	93.5% and 89.8%	88.8	82.6	92	93.1	95.2	84	90.6
CC[C@H](C)[C@@H]([C@@H](CC(=O)N1CCC[C@H]1[C@H](OC)[C@@H](C)C(=O)N[C@H](C)[C@@H](O)c1ccccc1)OC)N(C)C(=O)[C@@H](NC(=O)[C@@H](NC)C(C)C)C(C)C [Monomethyl auristatin E (MMAE)]	11.7% and 32%	30.1	7.27	8.86	0.32	0.5	0.78	2.69
C[C@]12CC[C@H](O)CC1=CC[C@@H]1[C@@H]2CC[C@]2(C)C(=O)CC[C@@H]12 [Dehydroepiandrosterone (DHEA)]	89.1% and 108%	102	98.1	101	108	103	110	93.2
CN(C)CCc1ccc(O)cc1 [Hordenine]	104% and 106%	103	108	106	101	109	107	94.8
CC[C@H]1CN2CC[C@H]1C[C@H]2[C@H](O)c1ccnc2ccc(OC)cc12 [Hydroquinine]	102% and 101%	103	97.5	111	87.8	106	100	110
O=c1[nH]c2ccccc2o1 [2-Benzoxazolinone]	100% and 89.3%	96.7	97.2	102	98.4	104	91.5	94.2
COc1cc2c(cc1O)CC1NCCc3cc(OC)c(O)c-2c31 (configuration not stated) [Norisoboldine]	108% and 103%	105	93.1	90.2	99.3	103	103	99.1
Cc1ccccc1-n1c(CF)nc2ccc(N)cc2c1=O [Afloqualone]	88.1% and 90.6%	86.5	84.5	95.7	93.2	96.2	110	94.4
c1csc(-c2ccc(-c3cccs3)s2)c1 [2,2':5',2''-Terthiophene]	95.8% and 89.3%	97.1	88.1	100	91.7	98.7	84.6	85.4
CC[C@@H](C(N)=O)N1CCCC1=O [Levetiracetam]	110% and 104%	102	102	109	101	108	106	106
Cn1c(COP(=O)(NCCBr)NCCBr)cnc1[N+](=O)[O-]	102% and 109%	103	39.3	56	29.1	12.8	29.4	40.1
CNC(C)Cc1ccccc1OC (configuration not stated) [Methoxyphenamine Hydrochloride]	98% and 100%	106	100	104	106	102	107	101
CC(=O)O[C@H]1C[C@@H]2CC[C@@H]3[C@H](CC[C@@]4(C)[C@H]3C[C@H]([N+]3(C)CCCCC3)[C@@H]4OC(C)=O)[C@@]2(C)C[C@@H]1[N+]1(C)CCCCC1 [Pancuronium dibromide]	101% and 96.7%	91.6	96	99.3	103	102	97.4	101
O=C(O)CNC(=O)c1c(O)c2ccccc2n(Cc2ccccc2)c1=O	95.1% and 95.2%	101	94.3	100	99.8	101	103	96.5
COC(=O)C[C@](O)(CCC(C)(C)O)C(=O)O[C@@H]1C(OC)=C[C@]23CCCN2CCc2cc4c(cc2[C@H]13)OCO4 [Harringtonine]	12.3% and 17.8%	20.6	8.47	4.47	2.72	1	5.78	10.9
